The results in this text go back to the supplement of paper PMC10338343.

In assay [1] the test system is MILI (PIWIL2) piRISC loaded with piRNA #1 (26 nt). Kind of assay: pre-steady-state target cleavage rate (min^-1); guide: piRNA #1 5'p-UGAGGUAGUAGGUUGUAUAGUAUCCA; higher = faster piRNA-guided slicing of the target. The following applies: auxiliary factor: 500 nM mouse GTSF1. In short, it runs like this:
(§1)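 Cleave-'n-Seq measured uncleaved targets by sequencing after a transcribed, DNA-blocked target RNA library […] was mixed with 1 nM active affinity-purified piRISC holding one synthetic guide, with or without 500 nM GTSF1 partner protein, at 33 °C in HEPES–potassium acetate buffer for 0–8 or 0–960 min. Counts were normalised to depth and to weakly complementary targets, three trials were pooled, and k3 was capped at 0.0001 min^-1. A burst-and-steady-state fit gave the pre-steady-state cleavage rate.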

For assay [2], the system named is EfPiwi piRISC loaded with piRNA #1 (26 nt). Kind of assay: pre-steady-state target cleavage rate (min^-1); auxiliary factor: 500 nM Ephydatia muelleri Gtsf1; guide: piRNA #1 5'p-UGAGGUAGUAGGUUGUAUAGUAUCCA; MIWI and MILI are mouse PIWI proteins and EfPiwi is from a freshwater sponge; tags in brackets are library labels; higher = faster piRNA-guided slicing of the target. In short, it runs like this:
as §1

± gives the standard deviation. A value given as a limit tells only on which side of the number the result lay.

Regarding GGAGUGGAUACAAUACAACCUACUACCUCA, the “pre-steady-state target cleavage rate” value is 0.174 ± 0.0095 in assay [1] and 0.0165 ± 0.0068 in assay [2].

For the sequence GGAGACCUAUGAUAACAACCUACUACCUACA, the entries for the “pre-steady-state target cleavage rate” value in assay [1] and in assay [2] were 0.0036 ± 0.0024 and below 0.0001, respectively.

As for GGAGUGGUUACUAUACAACGUACUACCUCA, the “pre-steady-state target cleavage rate” value was determined as 0.0218 ± 0.003 in assay [1] and 0.00485 ± 0.0014 in assay [2].

With GGAGACCUAAGCUAUACAACCUACUACCUCA, the results for the “pre-steady-state target cleavage rate” value in assay [1] and in assay [2] were 0.141 ± 0.028 and 0.184 ± 0.066, respectively.

Turning to GGAGUGGAUAGUAUACAACCUACUACCACA, the “pre-steady-state target cleavage rate” value in assay [1] worked out at 0.0277 ± 0.0092; in assay [2], 0.00327 ± 0.0018.

GGAGAGGAUACUUUACAACCUAGUACCUCA: the “pre-steady-state target cleavage rate” value in assay [1] was 0.0146 ± 0.0048; in assay [2], 0.00261 ± 0.0016.

On to GGAGUGGAUAGUAUACAACCAACUACCUCA, for which the “pre-steady-state target cleavage rate” value in assay [1] was 0.0064 ± 0.0029; in assay [2], 0.00306 ± 0.0018.

GGAGACGAUACUAUACAUCCUACUAGCUCA: the “pre-steady-state target cleavage rate” value in assay [1] is 0.173 ± 0.027; in assay [2] it was 0.00336 ± 0.0019.

With GGAGACCAUACUAACAACCUACUACCUCA, the figures for the “pre-steady-state target cleavage rate” value in assay [1] and in assay [2] were 0.114 ± 0.019 and 0.00859 ± 0.0041, respectively.

As to GGAGAGGAUAUCUAUACAACCUACUACCUCA, the “pre-steady-state target cleavage rate” value was found to be 0.0599 ± 0.0073 in assay [1] and 0.00594 ± 0.0046 in assay [2].

Regarding GGAGAGGAUACUAUACAACCUACUACCUUA, the “pre-steady-state target cleavage rate” value was found to be 0.19 ± 0.018 in assay [1] and 0.204 ± 0.073 in assay [2].

Consider GGAGACCUUACUAUACAACCUGCUACCUCA, for which the “pre-steady-state target cleavage rate” value in assay [1] was 0.0466 ± 0.0081; in assay [2] it was 0.0174 ± 0.0079.

GGAGACGAAAGUAUACAACCUACUACCUCA: the “pre-steady-state target cleavage rate” value is 0.108 ± 0.01 in assay [1] and 0.0104 ± 0.0056 in assay [2].

Consider GGAGAGCAUACUAAACAACCUACUACCUCA, for which the figures for the “pre-steady-state target cleavage rate” value in assay [1] and in assay [2] were 0.158 ± 0.015 and 0.00417 ± 0.0033, respectively.

Take GGAGAGGAUACUACACAACCUACUACCUCA: the “pre-steady-state target cleavage rate” value in assay [1] came out at 0.193 ± 0.019; in assay [2] it was 0.00871 ± 0.004.

Consider GGAGACCUAACUAUACAACCUACUACCUCCA, for which the “pre-steady-state target cleavage rate” value was determined as 0.123 ± 0.021 in assay [1] and 0.015 ± 0.0066 in assay [2].

On to GGAGUGGAUACUAUACAACCUACUGCCUCA, for which the results for the “pre-steady-state target cleavage rate” value in assay [1] and in assay [2] were 0.102 ± 0.0082 and 0.00835 ± 0.0028, respectively.

In the case of GGAGUGGAUACUAUACAACCUACUACCCCA, the entries for the “pre-steady-state target cleavage rate” value in assay [1] and in assay [2] were 0.0956 ± 0.016 and 0.00727 ± 0.0025, respectively.

On to GGAGAGCAUACUAUACAAGCUACUACCUCA, for which the “pre-steady-state target cleavage rate” value in assay [1] was found to be 0.22 ± 0.015; in assay [2], 0.00318 ± 0.0023.

As for GGAGAGGAUGCUAUACAACCUACUACCUCA, the “pre-steady-state target cleavage rate” value in assay [1] turned out to be 0.151 ± 0.018; in assay [2], 0.00971 ± 0.006.

GGAGACCACACUAUACAACCUACUACCUCA: the “pre-steady-state target cleavage rate” value worked out at 0.221 ± 0.042 in assay [1] and 0.0344 ± 0.015 in assay [2].

On to GGAGAGGGUACUAUACAACCUACUACCUCA, for which the “pre-steady-state target cleavage rate” value in assay [1] amounted to 0.145 ± 0.013; in assay [2], 0.0162 ± 0.0072.

Take GGAGACCAUACUAUACAACCAUACUACCUCA: the “pre-steady-state target cleavage rate” value in assay [1] turned out to be 0.0045 ± 0.0036; in assay [2], 0.00431 ± 0.003.

In the case of GGAGAGGAUACUAAACAACGUACUACCUCA, the “pre-steady-state target cleavage rate” value in assay [1] turned out to be 0.013 ± 0.0022; in assay [2] it was 0.00367 ± 0.002.

As for GGAGACGAUUCUAUACAACCUACUAGCUCA, the entries for the “pre-steady-state target cleavage rate” value in assay [1] and in assay [2] were 0.12 ± 0.013 and 0.00278 ± 0.0019, respectively.

For the sequence GGAGUGGGAUACUAUACAACCUACUACCUCA, the “pre-steady-state target cleavage rate” value in assay [1] was determined as 0.204 ± 0.011; in assay [2] it was 0.143 ± 0.046.

For GGAGACGAAACUAUACAACGUACUACCUCA, the “pre-steady-state target cleavage rate” value in assay [1] came out at 0.0174 ± 0.0054; in assay [2], 0.00237 ± 0.0021.

In the case of GGAGAGGAUACUAUACAUCCAACUACCUCA, the “pre-steady-state target cleavage rate” value turned out to be 0.0065 ± 0.0019 in assay [1] and 0.00419 ± 0.0022 in assay [2].

GGAGACGAUACUAAACAACCUAGUACCUCA: the “pre-steady-state target cleavage rate” value in assay [1] came to 0.049 ± 0.0087; in assay [2] it was 0.00281 ± 0.0023.

Take GGAGACCAUACUACACAACCUACUACCUCA: the “pre-steady-state target cleavage rate” value turned out to be 0.215 ± 0.018 in assay [1] and 0.0182 ± 0.0078 in assay [2].

For GGAGUGGAUACUAUACAACCUUCAACCUCA, the “pre-steady-state target cleavage rate” value in assay [1] turned out to be 0.00344 ± 0.0019; in assay [2], 0.00298 ± 0.0018.

For GGAGACGAUACUAUUCAACCUACAACCUCA, the “pre-steady-state target cleavage rate” value worked out at 0.103 ± 0.013 in assay [1] and 0.0024 ± 0.0017 in assay [2].

Consider GGAGACCUAACAAUACAACCUACUACCUCA, for which the entries for the “pre-steady-state target cleavage rate” value in assay [1] and in assay [2] were 0.0822 ± 0.019 and 0.00868 ± 0.0037, respectively.

In the case of GGAGACCAUAGUAAACAACCUACUACCUCA, the “pre-steady-state target cleavage rate” value in assay [1] was found to be 0.0682 ± 0.009; in assay [2] it was 0.00482 ± 0.0034.

Regarding GGAGUGCAUACUAUACAACCUACUACCUGA, the “pre-steady-state target cleavage rate” value is 0.09 ± 0.011 in assay [1] and 0.00576 ± 0.0029 in assay [2].

As for GGAGUGGAUACUAUUCAUCCUACUACCUCA, the results for the “pre-steady-state target cleavage rate” value in assay [1] and in assay [2] were 0.265 ± 0.016 and 0.0078 ± 0.0036, respectively.

For the sequence GGAGACCAUACUCUACAACCUACUACCUCA, the “pre-steady-state target cleavage rate” value in assay [1] worked out at 0.161 ± 0.018; in assay [2], 0.00922 ± 0.0037.

On to GGAGACCUUACUAUACAACCUACUAUCUCA, for which the “pre-steady-state target cleavage rate” value in assay [1] turned out to be 0.0879 ± 0.0097; in assay [2], 0.00831 ± 0.0039.

For GGAGACGAUACUAUAUAACCUACUACCUCA, the “pre-steady-state target cleavage rate” value in assay [1] amounted to 0.205 ± 0.011; in assay [2] it was 0.0091 ± 0.0042.

Consider GGAGACCUUAGAAUACAACCUACUACCUCA, for which the “pre-steady-state target cleavage rate” value was 0.011 ± 0.004 in assay [1] and 0.00613 ± 0.0038 in assay [2].

Turning to GGAGACGAUACUAUACAACCUAUACCUCA, the “pre-steady-state target cleavage rate” value in assay [1] is 0.0145 ± 0.0044; in assay [2], 0.00289 ± 0.0018.

GGAGACCUAACUAUACAACCUACUACCUA: the “pre-steady-state target cleavage rate” value is 0.0998 ± 0.021 in assay [1] and 0.0706 ± 0.025 in assay [2].

On to GGAGUGGAUACUAUACAACGUACAACCUCA, for which the “pre-steady-state target cleavage rate” value in assay [1] was 0.0258 ± 0.0036; in assay [2] it was 0.00367 ± 0.0016.

As to GGAGACCUAACUAUACAACCUACUACGUCA, the “pre-steady-state target cleavage rate” value was determined as 0.0415 ± 0.014 in assay [1] and 0.00274 ± 0.0023 in assay [2].

On to GGAGACGAUACUAUACAACCUACUACGAGA, for which the “pre-steady-state target cleavage rate” value in assay [1] was determined as 0.11 ± 0.034; in assay [2] it was 0.00501 ± 0.0017.

With GGAGAGGAUACUAUACUACCAACUACCUCA, the “pre-steady-state target cleavage rate” value turned out to be 0.00796 ± 0.0017 in assay [1] and 0.00357 ± 0.0021 in assay [2].

As to GGAGACCAUACUAAUACAACCUACUACCUCA, the “pre-steady-state target cleavage rate” value in assay [1] amounted to 0.124 ± 0.014; in assay [2], 0.0159 ± 0.0066.

For the sequence GGAGACGAUACUAAACAACGUACUACCUCA, the “pre-steady-state target cleavage rate” value in assay [1] came to 0.017 ± 0.0026; in assay [2] it was 0.00192 ± 0.0019.

For the sequence GGAGACGAUACUAUAACAACCUACUACCUCA, the “pre-steady-state target cleavage rate” value in assay [1] stood at 0.142 ± 0.012; in assay [2] it was 0.00793 ± 0.0029.

With GGAGACCAUACUAUACAACCUACUACCUGCA, the results for the “pre-steady-state target cleavage rate” value in assay [1] and in assay [2] were 0.213 ± 0.023 and 0.00318 ± 0.002, respectively.

GGAGACGAUACUAUACAACCUACUACAUCA: the “pre-steady-state target cleavage rate” value in assay [1] was 0.0978 ± 0.015; in assay [2], 0.0059 ± 0.0024.

In the case of GGAGACCAUUCUAUACAACCUACUACCUCA, the “pre-steady-state target cleavage rate” value amounted to 0.136 ± 0.013 in assay [1] and 0.0597 ± 0.02 in assay [2].

Consider GGAGAGGAUACUAUACAUCCUACUACCUGA, for which the “pre-steady-state target cleavage rate” value in assay [1] amounted to 0.00529 ± 0.0032; in assay [2], 0.00462 ± 0.002.

On to GGAGACCUAACUAUACAAGCUAGUACCUCA, for which the “pre-steady-state target cleavage rate” value in assay [1] is 0.0871 ± 0.019; in assay [2], 0.00423 ± 0.0037.

GGAGAGGAUACUAUACAACCUGCUACCUCA: the “pre-steady-state target cleavage rate” value in assay [1] was determined as 0.066 ± 0.0089; in assay [2], 0.114 ± 0.043.

For GGAGAGGUUACUAUAGAACCUACUACCUCA, the “pre-steady-state target cleavage rate” value in assay [1] came out at 0.157 ± 0.018; in assay [2], 0.00277 ± 0.0023.

As to GGAGACAAUACUAUACAACCUACUACCUCA, the “pre-steady-state target cleavage rate” value in assay [1] was 0.253 ± 0.021; in assay [2] it was 0.0606 ± 0.023.

With GGAGACCUUACAUACAACCUACUACCUCA, the entries for the “pre-steady-state target cleavage rate” value in assay [1] and in assay [2] were 0.0259 ± 0.0067 and 0.00863 ± 0.0045, respectively.

For GGAGACCAUACUAUACAACCUACGUACCUCA, the entries for the “pre-steady-state target cleavage rate” value in assay [1] and in assay [2] were 0.11 ± 0.018 and 0.00254 ± 0.0023, respectively.

Regarding GGAGAGGAUACAUAUACAACCUACUACCUCA, the “pre-steady-state target cleavage rate” value is 0.104 ± 0.0078 in assay [1] and 0.0587 ± 0.024 in assay [2].
